In PubChem BioAssay (EPA / NIEHS) one finds outcome and AC50 data, which are given here for three molecules.

The AC50 is the midpoint of the concentration-response curve, whichever way the signal moves.

The nature of assay [1]: BSK_hDFCGF_SRB: Viability Assessment in the BioMAP Diversity Plus: hDFCGF Assay (AID 2283061).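 Also: cells exposed to compound for 24 h before the read.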 As to conditions: primary human foreskin fibroblasts. Put shortly: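 Human foreskin primary fibroblasts were treated with compound and assessed 24 h after dosing. Total protein was measured by sulforhodamine B staining (0.1% SRB after 10% TCA fixation, 560 nm read) as a cytotoxicity marker, with bidirectional fitting against DMSO baseline.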

Read-out in assay [2]: TIMP metallopeptidase inhibitor 1 (TIMP1), TIMP1 (gene 7076)
Put plainly: BSK_hDFCGF_TIMP1: BioMAP Diversity Plus: hDFCGF Assay for TIMP metallopeptidase inhibitor 1 (TIMP1) Biomarker Activity (AID 2283062). The settings on record: primary human foreskin fibroblasts; actives raise or lower the signal. Put shortly: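 Primary human foreskin fibroblasts in the hDFCGF system were dosed with compound for 24 h, then TIMP-1 was measured by ELISA. Activity was fitted bidirectionally relative to DMSO control; parallel SRB staining assessed cytotoxicity.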

Read-out in assay [3]: Monokine induced gamma interferon (MIG), CXCL9 (gene 4283)
Put plainly: BSK_hDFCGF_MIG: BioMAP Diversity Plus: hDFCGF Assay for Monokine induced gamma interferon (MIG) Biomarker Activity (AID 2283063). The settings on record: primary human foreskin fibroblasts; actives raise or lower the signal. Put shortly:
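ELISA read-out of MIG from primary human dermal fibroblasts 24 h post-dosing. Gain or loss of signal fitted bidirectionally, DMSO as baseline.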

Read-out in assay [4]: Matrix Metallopeptidase 1 (MMP1), MMP1 (gene 4312)
Put plainly: BSK_hDFCGF_MMP1: BioMAP Diversity Plus: hDFCGF Assay for Matrix Metallopeptidase 1 (MMP1) Biomarker Activity (AID 2283064). The settings on record: primary human foreskin fibroblasts; actives raise or lower the signal. The method, boiled down:
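hDFCGF primary fibroblasts (human foreskin); chemical added; 24 h; MMP1 by ELISA; bidirectional fit vs DMSO.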

Read-out in assay [5]: Vascular cell adhesion molecule 1 (VCAM1), VCAM1 (gene 7412)
Put plainly: BSK_hDFCGF_VCAM1: BioMAP Diversity Plus: hDFCGF Assay for Vascular cell adhesion molecule 1 (VCAM1) Biomarker Activity (AID 2283065). The settings on record: primary human foreskin fibroblasts; actives raise or lower the signal. The method, boiled down:
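Primary human foreskin fibroblasts (hDFCGF system) were dosed with chemical and VCAM-1 was measured by ELISA 24 h later. Bidirectional curve fitting used DMSO as negative control and activity baseline.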

Read-out in assay [6]: Plasminogen activator inhibitor-1 (PAI1), SERPINE1 (gene 5054)
Put plainly: BSK_hDFCGF_PAI1: BioMAP Diversity Plus: hDFCGF Assay for Plasminogen activator inhibitor-1 (PAI1) Biomarker Activity (AID 2283066). As to conditions: primary human foreskin fibroblasts; actives raise or lower the signal. Put shortly: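 Primary dermal fibroblasts (human foreskin), hDFCGF system; compound 24 h; PAI-1 by ELISA; bidirectional fit vs DMSO control.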

Read-out in assay [7]: Intercellular Adhesion Molecule 1 (ICAM1), ICAM1 (gene 3383)
Put plainly: BSK_KF3CT_ICAM1: BioMAP Diversity Plus: KF3CT Assay for Intercellular Adhesion Molecule 1 (ICAM1) Biomarker Activity (AID 2283067). As to conditions: primary human keratinocytes with fibroblasts; actives raise or lower the signal. Put shortly: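 Human keratinocyte plus foreskin fibroblast primary co-culture was exposed to chemical for 24 h. ICAM-1 was then quantified by ELISA, and the data were fit bidirectionally against DMSO as the negative control and baseline.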

Read-out in assay [8]: Interferon-gamma inducible Protein 10 (IP10), CXCL10 (gene 3627)
Put plainly: BSK_KF3CT_IP10: BioMAP Diversity Plus: KF3CT Assay for Interferon-gamma inducible Protein 10 (IP10) Biomarker Activity (AID 2283068). The settings on record: primary human keratinocytes with fibroblasts; actives raise or lower the signal. The method, boiled down:
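Human keratinocyte plus foreskin fibroblast primary co-culture exposed to test chemical for 24 h; IP-10 measured by ELISA. Concentration-response fitted bidirectionally against DMSO control as baseline.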

Assay [9] can be described thus: BSK_KF3CT_SRB: Viability Assessment in the BioMAP Diversity Plus: KF3CT Assay (AID 2283069).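 Also: fitted for both signal gain and loss against DMSO baseline.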 As to conditions: primary human keratinocytes with fibroblasts. Put shortly: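 Keratinocytes co-cultured with foreskin fibroblasts (human primary); chemical added, 24 h; fix 10% TCA, stain 0.1% SRB, A560. Bidirectional fit vs DMSO.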
Read-out in assay [10]: Interleukin-1 alpha (IL1a), IL1A (gene 3552)
Put plainly: BSK_KF3CT_IL1a: BioMAP Diversity Plus: KF3CT Assay for Interleukin-1 alpha (IL1a) Biomarker Activity (AID 2283070). The settings on record: primary human keratinocytes with fibroblasts; actives raise or lower the signal. Put shortly: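 Chemicals were dosed onto co-cultured human keratinocytes and foreskin fibroblasts, IL-1a was quantified by ELISA at 24 h, and activity was fitted in both directions relative to DMSO controls.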

Read-out in assay [11]: TIMP metallopeptidase inhibitor 2 (TIMP2), TIMP2 (gene 7077)
Put plainly: BSK_KF3CT_TIMP2: BioMAP Diversity Plus: KF3CT Assay for TIMP metallopeptidase inhibitor 2 (TIMP2) Biomarker Activity (AID 2283071). The settings on record: primary human keratinocytes with fibroblasts; actives raise or lower the signal. Put shortly:
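Cells: human keratinocytes co-cultured with foreskin fibroblasts. Treat with chemical, 24 h. Measure TIMP-2 by ELISA; fit curves bidirectionally vs DMSO baseline.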

Read-out in assay [12]: Transforming growth factor beta 1 (TGFb1), TGFB1 (gene 7040)
Put plainly: BSK_KF3CT_TGFb1: BioMAP Diversity Plus: KF3CT Assay for Transforming growth factor beta 1 (TGFb1) Biomarker Activity (AID 2283072). The settings on record: primary human keratinocytes with fibroblasts; actives raise or lower the signal. Put shortly:
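Primary human skin cells (keratinocytes, foreskin fibroblasts) were co-cultured, exposed to test chemical and sampled at 24 h. TGF-b1 levels were measured by ELISA and fitted bidirectionally relative to DMSO.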

Read-out in assay [13]: C-C motif chemokine 2 (Homo sapiens) (UniProt P13500)
Put plainly: BSK_KF3CT_MCP1: BioMAP Diversity Plus: KF3CT Assay for Monocyte Chemoattractant Protein 1 (MCP1/CCL2) Biomarker Activity (AID 2283073). As to conditions: primary human keratinocytes with fibroblasts; actives raise or lower the signal. Put shortly:
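Human keratinocyte plus foreskin fibroblast primary co-culture exposed to chemical for 24 h. MCP-1 levels measured by ELISA. Bidirectional curve fitting relative to DMSO negative control as baseline.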

Read-out in assay [14]: Matrix Metallopeptidase 9 (MMP9), MMP9 (gene 4318)
Put plainly: BSK_KF3CT_MMP9: BioMAP Diversity Plus: KF3CT Assay for Matrix Metallopeptidase 9 (MMP9) Biomarker Activity (AID 2283074). The settings on record: primary human keratinocytes with fibroblasts; actives raise or lower the signal. The method, boiled down:
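Human keratinocyte/foreskin fibroblast co-culture; compound added; 24 h; MMP-9 by ELISA; bidirectional fit vs DMSO baseline.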

Read-out in assay [15]: urokinase plasminogen activator (uPA), PLAU (gene 5328)
Put plainly: BSK_KF3CT_uPA: BioMAP Diversity Plus: KF3CT Assay for urokinase plasminogen activator (uPA) Biomarker Activity (AID 2283075). The settings on record: primary human keratinocytes with fibroblasts; actives raise or lower the signal. The method, boiled down:
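ELISA readout of uPA, analyzed for signal gain or loss relative to DMSO, from a human primary keratinocyte–foreskin fibroblast co-culture measured 24 h after chemical treatment.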

Read-out in the next assay: CD40, CD40 (gene 958)
Put plainly: BSK_LPS_CD40: BioMAP Diversity Plus: LPS Assay for CD40 Biomarker Activity (AID 2283076). As to conditions: primary human HUVEC with PBMC; actives raise or lower the signal. Put shortly:
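Primary human umbilical vein endothelial cells co-cultured with peripheral blood mononuclear cells, LPS-stimulated, were dosed with chemical and read 24 h later. CD40 levels were measured by ELISA and fitted bidirectionally against DMSO as negative control and baseline.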

Read-out in assay [16]: E-selectin (Homo sapiens) (UniProt P16581)
Put plainly: BSK_LPS_Eselectin: BioMAP Diversity Plus: LPS Assay for Eselectin Biomarker Activity (AID 2283077). The settings on record: primary human HUVEC with PBMC; actives raise or lower the signal. Put shortly:
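Human umbilical vein endothelial cells co-cultured with peripheral blood mononuclear cells under LPS stimulation; E-selectin measured by ELISA 24 h after chemical dosing. Activity fitted bidirectionally against DMSO as negative control and baseline.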

Read-out in assay [17]: Interleukin-8 (IL8), CXCL8 (gene 3576)
Put plainly: BSK_LPS_IL8: BioMAP Diversity Plus: LPS Assay for Interleukin-8 (IL8) Biomarker Activity (AID 2283078). As to conditions: primary human HUVEC with PBMC; actives raise or lower the signal. The method, boiled down:
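Human umbilical vein endothelial cells co-cultured with PBMC were stimulated with LPS; IL-8 levels were measured by ELISA 24 h after chemical dosing. Activity was fitted bidirectionally against DMSO as negative control and baseline.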

Assay [18] in a line: BSK_LPS_SRB: Viability Assessment in the BioMAP Diversity Plus: LPS Assay (AID 2283079).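 Also: total protein by sulforhodamine B absorbance as a cytotoxicity measure; measured one day after compound addition; fitted in both directions against DMSO so loss or gain of signal counts.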 As to conditions: primary human HUVEC with PBMC. Put shortly: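 Human umbilical vein endothelial cells co-cultured with PBMC (LPS system) were dosed for 24 h. Total protein was stained with 0.1% sulforhodamine B after 10% TCA fixation, read at 560 nm, and fitted bidirectionally against DMSO baseline.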

Read-out in assay [19]: Interleukin-1 alpha (IL1a), IL1A (gene 3552)
Put plainly: BSK_LPS_IL1a: BioMAP Diversity Plus: LPS Assay for Interleukin-1 alpha (IL1a) Biomarker Activity (AID 2283080). As to conditions: primary human HUVEC with PBMC; actives raise or lower the signal. The method, boiled down: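 Human umbilical vein endothelial cells co-cultured with peripheral blood mononuclear cells were LPS-stimulated and exposed to test chemicals for 24 h. IL-1 alpha was quantified by ELISA, with bidirectional curve fitting against DMSO as the negative control and baseline.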

Several values for one entry are separate records, joined by “and”; a condition that tells them apart may be missing. Identical values can stand only once. A structure can be active in one record and inactive in another. Activity calls are given as the source filed them. The calls were made as follows: active = hit-call score of the fitted dose curve at least 0.9, where 1 is the maximum; inactive = score below 0.9.

Chain of E-selectin (Homo sapiens) (P16581 whole entry, looked up): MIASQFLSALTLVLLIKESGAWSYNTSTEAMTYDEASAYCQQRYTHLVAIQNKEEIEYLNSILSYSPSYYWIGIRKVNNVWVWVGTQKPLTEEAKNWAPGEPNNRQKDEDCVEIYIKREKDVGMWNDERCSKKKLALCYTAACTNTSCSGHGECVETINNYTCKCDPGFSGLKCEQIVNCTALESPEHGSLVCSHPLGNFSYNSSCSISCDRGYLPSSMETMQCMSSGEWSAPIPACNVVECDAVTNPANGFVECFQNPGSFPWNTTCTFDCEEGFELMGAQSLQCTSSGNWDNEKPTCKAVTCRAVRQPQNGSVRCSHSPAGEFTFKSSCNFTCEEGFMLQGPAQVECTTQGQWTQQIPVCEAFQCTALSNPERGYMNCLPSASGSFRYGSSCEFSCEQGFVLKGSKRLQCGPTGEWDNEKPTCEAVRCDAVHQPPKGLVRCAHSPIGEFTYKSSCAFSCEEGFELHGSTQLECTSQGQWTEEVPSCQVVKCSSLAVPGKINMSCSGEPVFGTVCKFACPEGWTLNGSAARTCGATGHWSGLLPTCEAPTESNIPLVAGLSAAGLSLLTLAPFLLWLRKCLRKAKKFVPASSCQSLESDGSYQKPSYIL

As for `O=S(=O)(O)C(F)(F)C(F)(F)C(F)(F)C(F)(F)C(F)(F)C(F)(F)F`, the outcome in assay [1], in [2], in assay [3], in assay [4], in assay [5] and in [6] was inactive. For the same molecule, the result in assay [7], in [8], in assay [9], in assay [10], in [11] and in assay [12] was inactive. The outcome is “inactive” in assay [13]; “inactive” in [14]; “inactive” in assay [15]; “inactive” in the assay with CD40, CD40 (gene 958); “inactive” in [16]; “inactive” in assay [17]. Besides, the result in [18] and in assay [19] was inactive. Also, the AC50 in assay [17] is 14.6 µM (active) and 43.9 µM (active).

With `c1cc2ccc3cccc4ccc(c1)c2c34`, the result in assay [1], in [2], in [3], in assay [4], in assay [5] and in assay [6] was inactive. For the same molecule, the outcome in [7], in [8], in [9], in [10], in assay [11] and in assay [12] was inactive. In addition, the outcome was “inactive” in assay [14]; “inactive” in assay [15]; “inactive” with CD40, CD40 (gene 958); “inactive” in assay [16]; “inactive” in assay [17]; “inactive” in [18]. The result in assay [19] was inactive.

Turning to `CN(C)CCO`, the outcome in assay [1], in assay [2], in assay [3], in assay [4], in assay [5] and in assay [6] was inactive. The result in assay [7], in assay [8], in assay [9], in [10], in assay [11] and in assay [12] was inactive. Besides, the outcome in assay [14] was “inactive”; in [15], “inactive”; with CD40, CD40 (gene 958), “inactive”; in assay [16], “inactive”; in assay [17], “inactive”; in [18] it was “inactive”. Also, the result in [19] was inactive.
